Here are results for 100 compounds from PubChem BioAssay AID2314 (National Center for Advancing Translational Sciences (NCATS), 2010).

Values joined by “and” are separate entries in the source; they are usually repeats but may differ in a detail not shown here. Equal entries are not always repeated. The whole screen tested about 300,000 compounds, of which about 37,000 (12%) were called active. The sample holds actives, similar compounds and a random draw of the others, so the mix is not that of the screen. A number with no mark means an inactive call. No stated cut-off is given here; in the data, active means max response mostly above about 13% (no sharp cut-off); inactive means mostly below about 14%.

This test can be described thus: Cycloheximide Counterscreen for Small Molecule Inhibitors of Shiga Toxin. Further: read at 38.3 µM for the half of the compounds with a filed dose; 0% is about no effect. The following applies: cell reporter, cycloheximide protein synthesis inhibition counterscreen; stronger effect = higher value. (In general: A counterscreen serves to expose hits that act by an unwanted route or on another target.)
In the case of `CCOC(=O)CSc1nnc(CNc2ccc(F)cc2)o1`, the max response is -0.571%.

Consider `COc1cccc2cc(C(N)=O)/c(=N\NC(=O)c3ccccc3)oc12`, for which the max response is 36.9% (active).

As for `Nc1cccc(CCc2nc3ccccc3[nH]2)c1`, the max response was 24% (active). Consider `CC(C)c1nc(CNC(=O)CC2C(=O)NCCN2Cc2cccc(F)c2F)cs1` (stereo not given), for which the max response is -2.45%.

Take `O=C(NC(=S)Nc1ncccn1)c1ccccc1Br`: the max response was 14.4% (active). In the case of `CC(C)Sc1nnc([C@H](Cc2ccccc2)NC(=O)OC(C)(C)C)o1` it was -2%; in that of `COC(=O)c1cc(CNC(=O)CC(C)c2ccccc2)ccc1OC` (stereo not given), 0.629%; in that of `O=C(Cc1c[nH]c2ccccc12)N/N=C/c1cccc(F)c1`, 11.5%. On to `Cc1[nH]c2ccccc2c1C(=O)COC(=O)C(C)C`, for which the max response is 17.9% (active). In the case of `CC(=O)c1ccc(N2CCN(CC(=O)Nc3ccccc3N3CCOCC3)CC2)cc1` it was -0.941%.

As to `Cc1ccc(NC(=S)N(CCN(C)C)Cc2cccs2)cc1C`, the max response was -3.5%. Turning to `CN1CCN(C(=O)C(=O)c2cn(CC(=O)N3CCCC3)c3ccccc23)CC1`, the max response is -2.55%.

On to `COc1ccc2ccccc2c1CNCc1ccccn1`, for which the max response is 20.7% (active). As to `CCn1nc(C)c(/C=N/NC(=O)Cc2ccc(Cl)cc2)c1C`, the max response is 27.9% (active). In the case of `O=C(O)CCCc1ccccc1` it was -4.62% and -1.89%; in that of `COc1cc(CN2CCC(n3nccc3NC(=O)CCCc3ccccc3)CC2)ccc1O`, -1.56%.

Consider `O=C(COC(=O)c1ccc(Cl)nc1)NCc1ccc2c(c1)OCO2`, for which the max response is -4.58%. Take `COCCNC(=O)CCCN1C(=O)c2ccccc2Sc2ncccc21`: the max response was 5.87%. As for `COC(=O)c1ccccc1NC(=S)NC(=O)c1ccccc1F`, the max response was -2.77%. In the case of `CCOc1ccc(NC(=O)CCCCCN2C(=O)[C@@H]3Cc4ccccc4CN3C2=O)cc1`, the max response is 6.74%. Regarding `Cc1nn2c(=O)cc(COC(=O)c3ccc(NC(=O)C(C)(C)C)cc3)nc2s1`, the max response is -6.18%.

For the compound `O=C(Nc1ccccc1)N1CCN(C2c3ccccc3-c3ccccc32)CC1`, the max response was -0.816%. On to `O=C(N/N=C/c1c(Cl)[nH]c2ccccc12)c1sc2ccccc2c1Cl`, for which the max response was 12.8% (active). For the compound `O=c1cc(CN2CCN(S(=O)(=O)/C=C/c3ccccc3)CC2)c2ccc(O)cc2o1`, the max response is -1.39%. Turning to `O=C(NC(=O)c1cc(OCC(F)(F)F)ccc1OCC(F)(F)F)Nc1ccccc1`, the max response was 8.68% (active).

For `O=C(CN(C(=O)c1nsc(Cl)c1Cl)c1cccc(F)c1)NC1CCCC1`, the max response is -1.97%. For `CC(C)N(C(=O)CSc1nc(COc2ccccc2)nc2ccccc12)C(C)C`, the max response was 9.79%. In the case of `Cc1ccccc1/C=C\c1nc(O)c([N+](=O)[O-])c(=O)[nH]1`, the max response is -5.68%. `Cc1cc(F)ccc1S(=O)(=O)N1CCCOC1CNC(=O)C(=O)NCCC1=CCCCC1` (stereo not given): the max response is -4.9%. On to `O=C(N/N=C/c1cc([N+](=O)[O-])ccc1O)/C(=C\c1cccs1)NC(=O)c1ccccc1`, for which the max response is -1.19%. Take `CN(CC1CCCN(CCc2cccc(C(F)(F)F)c2)C1)C(=O)c1ccc2nc[nH]c2c1` (stereo not given): the max response was 7.92%. Turning to `COc1ccc(C2CC(c3cccs3)=NN2c2ccc(F)cc2)cc1OC` (stereo not given), the max response was 15.3%.

In the case of `C=CCn1c(CNS(=O)(=O)c2ccc(Br)cc2)nnc1SC`, the max response was -1.32%. In the case of `C=CCOc1nc2c(c(=O)n(C)c(=O)n2C)n1Cc1ccc(Cl)cc1Cl` it was -2.08%; in that of `Cc1ccc(NC(=O)c2nc[nH]c2C(=O)N[C@@H](CCCCNC(=O)OC(C)(C)C)C(=O)OC(C)(C)C)cc1`, -3.36%; in that of `CC(=O)Nc1ccc(/C=N/NC(=O)c2cccs2)cc1`, 58.5% (active). `FC(F)(F)c1cnc(Oc2ccccc2-c2nnc(-c3ccc(Cl)cc3)o2)c(Cl)c1`: the max response was 13.8% (active). Take `COc1ccc(CCNC(=O)C(=O)NCc2ccccc2C)cc1OC`: the max response was -2.75%. Consider `Cc1sc2nc(SCCO)n(-c3ccccc3)c(=O)c2c1C`, for which the max response was 1.18%.

For the compound `Cc1[nH]c2ccccc2c1/C=N\NC(=O)Cn1nnc(-c2ccccc2)n1`, the max response was -0.477%. In the case of `Cc1cc(F)ccc1NC(=S)NCCc1ccccc1`, the max response is 5.78%. For `COc1ccc(CCNC(=O)c2ccccc2-c2ccccc2C(=O)O)cc1OC`, the max response was -3.5%. Consider `Cc1cc(C(=O)NNC(=S)Nc2ccccc2C)cs1`, for which the max response is 34.5% (active). In the case of `CCOc1cc(-c2noc(CCC(=O)N3CCOCC3)n2)ccc1OC` it was -0.629%. Consider `CCc1ccc(/C=N/NC(=O)c2ccc(OC3CCCC3)cc2)s1`, for which the max response was 12.2%. `CC(=O)Nc1ccn(Cc2c(F)cccc2Cl)n1`: the max response was 18.4% (active).

Regarding `O=CN1CCN(C(=O)c2ccc3c(c2)OCO3)CC1`, the max response was 16.1%. Regarding `COc1ccc(C(=O)CN(C(=O)c2ccc(Cl)cc2)N2C(=O)c3ccccc3C2=O)cc1`, the max response is -2.08%. Then `COc1cccc(N(CC(=O)NC2CCCC2)C(=O)Cn2nnc(-c3ccc(C)o3)n2)c1`, with -3.92%.

Take `O=C(Nc1cccc(NC(=O)c2cccc(F)c2)c1)c1ccccc1`: the max response was 9.34%. In the case of `COc1ccccc1C(=O)Nc1ccnn1C1CCN(Cc2cnn(C)c2)CC1` it was 0.446%; in that of `CCOC(=O)N1CCN(C(=O)c2ccc3c(=O)n(CCc4ccc(OC)c(OC)c4)c(=O)[nH]c3c2)CC1`, 2.53%; in that of `CC(C)(C)c1nnc(NC(=O)C2c3ccccc3Oc3ccccc32)s1`, -2.51%. Regarding `CCOc1cc(C)c(S(=O)(=O)NCc2ccccn2)cc1C`, the max response is -2.56%. Then `O=c1c2sccc2nc(SCc2cc(=O)n3ccccc3n2)n1-c1ccc(Br)cc1`, with -4.5%; and `O=C(NCc1ccccc1Cl)C1CCN(c2ncnc3c2nc2n3CCCCC2)CC1`, with 17%. Then `CCC(C)[C@H]1COCCS(=O)(=O)N1Cc1ccc(C)cc1` (stereo not given in full), with 1.06%. For the compound `CC(=O)c1ccc(NC(=O)CCc2nnc3ccc(NCc4ccco4)nn23)cc1`, the max response is 40.6% (active). Regarding `O=C(CCSc1ccccc1)NCCSc1ccccn1`, the max response was -3.74%.

With `CCn1c(/C=C/c2ccc([N+](=O)[O-])o2)nc2ccccc2c1=O`, the max response was -4.66%. On to `CC(C)(C)n1ncc2c(=O)n(Cc3ccc(Cl)cc3)cnc21`, for which the max response is 11.3%. As to `Cc1ccc([N+](=O)[O-])c(OCCCNCC(C)O)c1` (stereo not given), the max response was 17.1%. For the compound `CCOC(=O)c1csc(NC(=O)Nc2cccc(OC)c2)n1`, the max response was 15% (active). `CC(=O)N(C)c1ccc(NC(=O)Nc2cccc3ccccc23)cc1`: the max response is 33% (active). Then `CCOc1ccc(NS(=O)(=O)c2cc(C)c(C)cc2C)cc1`, with 0.868%; and `Cc1ccccc1OCC(=O)Nc1ccc(S(=O)(=O)N2CCOCC2)cc1`, with 4.38%; and `O=S(=O)(NCCc1ccncc1)c1ccccc1`, with -2.7%. On to `COc1cc(OC)c(C(=S)N2CCCC2)cc1OC`, for which the max response is -2.47%.

`COc1ccc(C2NC(=O)N(C)C(C)=C2[N+](=O)[O-])cc1` (stereo not given): the max response is -2.28%. `Cc1nc(N2CCOCC2)nc2c1CCCC2`: the max response is 9.25%.

`CCS(=O)(=O)N1Cc2ccccc2CC1C(=O)Nc1ccc(OC)cc1OC` (stereo not given): the max response is 3.12%. In the case of `CN(C)N1C(N)=C(C#N)C(c2ccc(Br)cc2)C2=C1CCCC2=O` (stereo not given), the max response was 11.2%. For the compound `C#CCOc1ccc(/C=C2/C(=O)ON=C2C)cc1OCC`, the max response is 3.92%. As for `COc1ccc(C(=O)CC(=O)C(=O)Nc2cc([N+](=O)[O-])ccc2OC)cc1`, the max response is -2.37%.

Take `CCCOc1ccc(Cc2c(Cl)nc(SC)nc2NC)cc1`: the max response was -0.737%.

Consider `Cc1ccc(S(=O)(=O)NCc2ccc(C(=O)NC3CCC(C)CC3)cc2)cc1` (stereo not given), for which the max response is -10.9%. For `O=C(CNC(=O)c1ccccc1F)c1ccc(Br)cc1`, the max response is 57.7% (active). In the case of `COc1ccc(NC(=O)N2CCC3(CC2)OCCO3)c(OC)c1` it was 0.567%. Turning to `COC(=O)C1(C)NC(c2ccc(C)cc2)C2C(=O)N(c3ccc(F)cc3)C(=O)C21` (stereo not given), the max response is 1.36%. Then `Cn1c2ccc(F)cc2c2nnc(NN)nc21`, with 0.49%. For `COC(=O)[C@@H](Cc1ccccc1)NC(=O)NCCc1ccccc1`, the max response was 6.92%. Turning to `CCc1nc2cccnc2n1-c1ccc(C(=O)O)cc1`, the max response was -1.63%.

Consider `O=C(Nc1c2c(nn1-c1cccc(Cl)c1)CS(=O)(=O)C2)c1cccs1`, for which the max response is -4.62%. With `CSCCNC(=O)c1ccc2nc(Cc3ccccc3F)oc2c1`, the max response was 54.4% (active).

Regarding `Cc1ccc(NC(=O)C2CCCN2S(=O)(=O)c2cccc3cccnc23)c(C)c1` (stereo not given), the max response was -1.86%. For the compound `CN(C)S(=O)(=O)c1cccc(NC(=O)Cc2ccsc2)c1`, the max response is -3.01%. For the compound `CC(=O)Oc1ccc2c(C)c(CC(C)O)c(=O)oc2c1` (stereo not given), the max response is -8.36%.

Consider `O=c1c(-c2ccccc2Cl)c[nH]n1-c1ccccc1`, for which the max response was 8.14%. Then `COc1ccc(NC2CCCN(C(=O)c3ccncc3)C2)cc1` (stereo not given), with -1.48%; and `CC(C)(C)c1ccc(NC(=O)COC(=O)CCc2nc3ccccc3c(=O)[nH]2)cc1`, with 14.2% (active); and `O=C(c1cccc(Cl)c1)N1CCN(Cc2ccccc2)CC1`, with 1.6%. For the compound `CCOc1ccc2c(c1)C(c1ccc(C)cc1)=NNC(c1ccc(C)cc1)=N2`, the max response is 54.8% (active). Take `Cc1c(CCC(=O)O)c(=O)oc2cc3occ(-c4ccccc4)c3cc12`: the max response is -1.34%.

For `CC12CCC(C(=O)N(NC(=O)c3ccccc3O)C1=O)C2(C)C` (stereo not given), the max response was 11.2% (active). As to `O=C(O)CCn1cc(/C=C/C(=O)c2ccc(Cl)cc2)c(-c2cccc(Br)c2)n1`, the max response is 0.455%.

Regarding `O=C(Nc1ccc(CN2CCOCC2)cc1)c1cc(Cl)ccc1Cl`, the max response was -1.65%. Consider `N=C(N)SCc1cccc2ccccc12`, for which the max response is -4.81%. As for `CSc1ccccc1C(=O)Nc1cccc(C(C)=O)c1`, the max response is 11.9%. `CCOc1ccc2nc(NC(=O)CSc3nc4c(c(=O)n(C)c(=O)n4C)n3CC)sc2c1`: the max response was -6.89%. In the case of `CC1CCN(C2=NC(=O)/C(=C/c3ccc(O)cc3)S2)CC1`, the max response is 31.9% (active).
